Assay [1] is described as follows: qHTS of pediatric cancer cell lines to identify multiple opportunities for drug repurposing: Primary screen for BT-37 cells (AID 1347094). As to conditions: BT-37 viability, CellTiter-Glo luminescence, 48 h; series mostly up to 57.3 µM. In outline: (§1)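 Cells seeded at 500-1,000 cells/well in growth media, rested 5 hours at 37 degrees C, 5% CO2, then dosed; MIPE compounds at 11-point (from 0.78 nM) and NPC at 8-point (from 0.59 nM) final concentrations. Viability by CellTiter-Glo luminescence after 48 hours.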
In general terms: Quantitative high-throughput screening tests each substance at several concentrations.

A short description of assay [2]: qHTS of pediatric cancer cell lines to identify multiple opportunities for drug repurposing: Primary screen for NB-EBc1 cells (AID 1347095). As to conditions: NB-EBc1 neuroblastoma viability, CellTiter-Glo luminescence, 48 h; series mostly up to 46 µM. Summed up: as §1
Assay [3] in a line: qHTS of pediatric cancer cell lines to identify multiple opportunities for drug repurposing: Primary screen for U-2 OS cells (AID 1347096). Also: nearly all actives have a fitted effect of over 50% in size. As to conditions: U-2 OS viability, CellTiter-Glo luminescence, 48 h; series mostly up to 46 µM. Summed up: (§2)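 Cells (500-1,000/well) rested 5 h, then received compounds for 48 h; metabolically active cells were measured by CellTiter-Glo luminescence. Final concentrations spanned up to 46 µM (MIPE, 11-point) or 0.59 nM-46 µM (NPC, 8-point) in primary screens, 11-point in follow-ups.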

Assay [4] in a line: qHTS of pediatric cancer cell lines to identify multiple opportunities for drug repurposing: Primary screen for Saos-2 cells (AID 1347097). Also: nearly all actives have a fitted effect of over 40% in size. As to conditions: Saos-2 viability, CellTiter-Glo ATP luminescence, 48 h; series mostly up to 46 µM. In outline:
as §1

Assay [5] in a line: qHTS of pediatric cancer cell lines to identify multiple opportunities for drug repurposing: Primary screen for SK-N-SH cells (AID 1347098).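 Also: DMSO served as neutral control and bortezomib at 2.3 µM as positive control; nearly all actives have a fitted effect of over 65% in size.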 As to conditions: SK-N-SH viability, CellTiter-Glo luminescence, 48 h; series mostly up to 57 µM. In outline:
as §2

Assay [6] is described as follows: qHTS of pediatric cancer cell lines to identify multiple opportunities for drug repurposing: Primary screen for LAN-5 cells (AID 1347100). Also: potency is read from the fitted curve at half-maximal effect. As to conditions: LAN-5 neuroblastoma viability, CellTiter-Glo luminescence, 48 h; series mostly up to 46 µM. Summed up:
as §2

Assay [7] is described as follows: qHTS of pediatric cancer cell lines to identify multiple opportunities for drug repurposing: Primary screen for BT-12 cells (AID 1347101). Also: nearly all actives have a fitted effect of over 25% in size. As to conditions: BT-12 viability, CellTiter-Glo luminescence, 48 h; series mostly up to 57.3 µM. Summed up:
as §2

The nature of assay [8]: qHTS of pediatric cancer cell lines to identify multiple opportunities for drug repurposing: Primary screen for Rh18 cells (AID 1347102). Also: nearly all actives have a fitted effect of over 65% in size. As to conditions: Rh18 rhabdomyosarcoma viability, CellTiter-Glo luminescence, 48 h; series mostly up to 46 µM. Summed up: as §2
Assay [9] can be described thus: qHTS of pediatric cancer cell lines to identify multiple opportunities for drug repurposing: Primary screen for NB1643 cells (AID 1347099). Also: nearly all actives have a fitted effect of over 50% in size. As to conditions: NB1643 neuroblastoma viability, CellTiter-Glo luminescence, 48 h; series mostly up to 46 µM. In outline:
as §1

Structures are written as SMILES. Inconclusive results are not listed. Active and inactive are the calls of the source. Calls follow the shape of the dose curve; as a rule, active = well fitted curve in the direction sought with a large enough effect; inconclusive = small, poorly fitted or top-dose-only effect, or another doubt; inactive = no such curve, though single readings can be large; an effect the other way counts as inactive or inconclusive.

For `COc1ccc2c(c1OC)C(=O)O[C@H]2[C@@H]1c2cc3c(cc2CCN1C)OCO3`, the Potency entry in assay [1], in assay [2], in assay [3], in [4], in assay [5] and in assay [6] was “inactive” in each case. Besides, the Potency result in [7] and in assay [8] was “inactive” each time.

For `O=C1CN=C(c2ccccc2)c2cc([N+](=O)[O-])ccc2N1`, the Potency entry in [2], in assay [3], in assay [5], in assay [9], in [6] and in assay [7] was “inactive” in each case.

`C=CCC1(C(C)CC)C(=O)NC(=O)NC1=O` (stereo not drawn): the Potency entry in assay [2], in assay [3], in [4], in assay [9], in assay [6] and in [7] was “inactive” each time. Also, the Potency entry in assay [8] was “inactive”.

With `CC(C)N(CCC(C(N)=O)(c1ccccc1)c1ccccn1)C(C)C` (stereo not drawn), the Potency entry in [1], in assay [2], in assay [3], in assay [4], in assay [5] and in assay [6] was “inactive” each time. Also, the Potency result in assay [7] and in assay [8] was “inactive” each time.

Turning to `CCN[C@H](C)Cc1cccc(C(F)(F)F)c1`, the Potency entry in assay [1], in assay [2], in assay [3], in assay [4], in [9] and in assay [6] was “inactive” throughout. The Potency result in [7] is “inactive”.

As for `O=C1OC(CCN2CCCCC2)OC1(c1ccccc1)c1ccccc1` (stereo not drawn), the Potency entry in [1], in [2], in assay [3], in assay [4], in assay [7] and in assay [8] was “inactive” throughout. The Potency in [6] is 4.73 µM (active).

As for `O=c1[nH]c2ccccc2n1C1CCNCC1`, the Potency result in [1], in assay [2], in assay [3], in assay [4], in assay [5] and in assay [6] was “inactive” throughout. Also, the Potency result in [7] and in assay [8] was “inactive” each time.

With `CNC(C)(C)Cc1ccccc1`, the Potency result in [2], in assay [3], in assay [4], in [5], in [6] and in assay [7] was “inactive” throughout.

Consider `CC(C)=CC1C(C(=O)OCN2C(=O)C3=C(CCCC3)C2=O)C1(C)C` (stereo not drawn), for which the Potency entry in assay [3] was “inactive”.

`CC1(C)C(C=C(Cl)Cl)C1C(=O)OC(C#N)c1cccc(Oc2ccccc2)c1` (stereo not drawn): the Potency entry in assay [2], in [3], in assay [4], in [6], in [7] and in assay [8] was “inactive” each time.

In the case of `C[C@]12CCC(=O)C=C1CC[C@@H]1[C@@H]2CC[C@@]2(C)[C@H]1CC[C@]2(C)O`, the Potency result in assay [3], in assay [5], in assay [9] and in assay [6] was “inactive” each time.
